Shown are actives, neighbours in structure and some others; about 1.4% of the full set was active somewhere.
MRP resist rev – reversal of MRP1-mediated doxorubicin resistance, primary screen, H69AR cells, doxorubicin co-treatment; H69AR cells + 2 uM doxorubicin, CellTiter-Glo, 72 h; differential viability (reversal), % at 10 µM; actives 0.04% (n = 85,000); AID 602, 2007;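 active = viability drop by adding the cancer drug above about 55%, with treated viability meeting a 40% cutoff, limit read from the data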;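 also: larger differential means the compound sensitizes cells more to doxorubicin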
MRP-1 activ – H69AR viability gain despite doxorubicin, primary screen, MRP-1 activator project, H69AR cells, CellTiter-Glo. viability rescue. viability increase, % at 10 µM. actives 0.61% (n = 140,000). AID 799, 2007;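 active = viability gain under doxorubicin at or above a set limit, the compound median plus 3 SD, cut at about 4.7% in these data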;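 also: MRP-1 overexpressing cells given doxorubicin 25 µM after compound pretreatment; 18-22 h compound pretreatment then 72 h with doxorubicin before readout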
IL1B cytotox – cytotoxicity in IL-1B stimulated HUVEC, primary screen, cytotoxicity control for IL-1B NFkB translocation project, imaging, Hoechst nuclear count, IL-1B stimulus; HUVEC cell count loss; cell count reduction, % at 2 µM; actives 0.41% (n = 94,000);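 active = cell count reduction more than 3 SD above the screen-wide mean, cut at about 70% in these data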
IL1B NFkB pot – enhancers of NFkB p65 translocation in HUVEC – imaging, IL-1B stimulus, high-content imaging, primary screen. HUVEC IL-1B NFkB p65 nuclear translocation imaging. activation, % at 2 µM. actives 0.3% (n = 94,000). AID 819, 2007;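 active = activation above 40%, about the mean plus 3 SD, also judged a hit on visual image review; inconclusive = activation above 40% but not a hit on visual review; inactive = activation not above 40% and no visual hit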;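 also: percent activation is computed from the nuclear over cytoplasmic p65 intensity ratio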
NFkB transloc inh – inhibitors of IL-1B driven NFkB p65 nuclear import, primary screen, imaging, HUVEC, IL-1B stimulus, high-content imaging; HUVEC IL-1B NFkB p65 nuclear translocation imaging; actives 0.43% (n = 94,000); inhibition, % at 2 µM;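 active = inhibition above about 30% together with a positive call from visual inspection of the well image, limit read from the data; inconclusive = inhibition above a set limit but visual check negative; inactive = inhibition not above a set limit, visual check negative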;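 also: nuclear over cytoplasmic p65 intensity ratio measured by imaging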
SDO1 yeast rescue – growth rescue of sdo1-depleted yeast, primary screen, S. cerevisiae, bone marrow failure model. S. cerevisiae sdo1-depleted JHY4D growth rescue, OD600 30 h; active compounds read high; pdr5 snq2 efflux-pump mutant strain. z-score at 10 µM. actives 0.21% (n = 140,000). AID 817, 2007;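 active = z-score above 3 at both the 24 hr and the 30 hr optical density reads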
SDO1 rescue DR – SDO1-depleted yeast growth rescue, concentration-response, diseases of bone marrow failure, JHY4D, OD600. shares compounds with SDO1 yeast rescue. S. cerevisiae JHY4D (SDO1-depleted) growth rescue, 30 h; active compounds read high; efflux-deficient strain, SNQ2 and PDR5 mutated. OD recovery (no concentration beside the values). actives 44% (n = 440);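 active = yeast growth recovered at 30 hours, either rising with dose fitted slope above 0.001 or with average optical density gain above 0.07, some results past the limit were not filed as active; inactive = growth falling with dose or no effect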
Each line names hits and unclear results; the compound was inactive in the other large screens (follow-up assays come after a bar, where shown).

COc1ccc2c(-c3cc4ccc(OCc5ccc(F)cc5)cc4oc3=O)cc(=O)oc2c1	SDO1 yeast rescue 16 (no result: MRP resist rev, IL1B cytotox, IL1B NFkB pot, NFkB transloc inh) | SDO1 rescue DR inactive
COc1cccc(CC2CC(=O)N(CCc3ccc4c(c3)OCO4)C2=O)c1 (stereo not given)	SDO1 yeast rescue 5.3 | SDO1 rescue DR 0.088
Cc1ncoc1C(=O)Nc1cccc(Cl)c1C	none
COC(C(=O)Nc1ccc(S(=O)(=O)Nc2cccc3ccccc23)cc1)c1ccccc1 (stereo not given)	SDO1 yeast rescue 8.8 (no result: MRP resist rev, IL1B cytotox, IL1B NFkB pot, NFkB transloc inh) | SDO1 rescue DR inactive
COCCN1C(=O)N[C@@H](c2ccccc2)C(C(C)=O)=C1C	none (no result: MRP resist rev, IL1B cytotox, IL1B NFkB pot, NFkB transloc inh)
CCOC(CNC(=O)c1cccn2c(=O)c3cc(Cl)ccc3nc12)OCC	none
COc1ccc(-c2cc(C(F)(F)F)nc(SCC(=O)Nc3cc(C)on3)n2)cc1	NFkB transloc inh inconclusive | SDO1 rescue DR 0.084
COc1ccc(C(=O)N2CCCC(C(=O)N3CCCCCC3)C2)cc1 (stereo not given)	SDO1 yeast rescue 4.2 | SDO1 rescue DR inactive
CCOc1ncccc1C(=O)OCC(=O)Nc1ccc(-c2nc3ccc(C)cc3s2)cc1	none (no result: MRP resist rev, IL1B cytotox, IL1B NFkB pot, NFkB transloc inh) | SDO1 rescue DR inactive
O=C(Nc1ccc(S(=O)(=O)NCc2cccnc2)cc1)c1ccco1	none | SDO1 rescue DR inactive
CCSc1ncc(Cl)c(C(=O)Nc2sc3c(c2C(=O)NCc2cccnc2)CCCC3)n1	none (no result: MRP resist rev) | SDO1 rescue DR 0.072
CSc1ncc(Cl)c(C(=O)Nc2sc3c(c2C(=O)NCc2ccco2)CCCC3)n1	none (no result: MRP resist rev)
CSCCC(NS(=O)(=O)c1ccc(Cl)cc1)C(=O)OCC(=O)c1c(C)[nH]c2ccccc12 (stereo not given)	SDO1 yeast rescue 6.2 (no result: MRP resist rev, IL1B cytotox, IL1B NFkB pot, NFkB transloc inh) | SDO1 rescue DR inactive
CCN1C(=O)C(O)(CC(=O)c2ccccn2)c2ccccc21 (stereo not given)	none
O=C(COC(=O)C1CCN(S(=O)(=O)c2ccc3c(c2)OCCO3)CC1)Nc1cccc2ccccc12	none (no result: MRP resist rev, IL1B cytotox, IL1B NFkB pot, NFkB transloc inh)
COc1ccc(C(=O)NCC(O)COc2ccc(C(C)(C)C)cc2)cc1[N+](=O)[O-] (stereo not given)	none (no result: MRP resist rev, IL1B cytotox, IL1B NFkB pot, NFkB transloc inh)
CC(C)c1nnc(N2C(=O)c3oc4ccccc4c(=O)c3C2c2ccco2)s1 (stereo not given)	none (no result: MRP resist rev) | SDO1 rescue DR 0.077
CCN1C(=O)C(O)(CC(=O)c2ccc(-n3cccc3)cc2)c2ccccc21 (stereo not given)	SDO1 yeast rescue 3 (no result: IL1B cytotox, IL1B NFkB pot, NFkB transloc inh) | SDO1 rescue DR 0.1
Cc1c(Cl)cccc1NC(=O)c1ccc(-n2ccnc2)nc1	SDO1 yeast rescue 3.5 (no result: MRP resist rev) | SDO1 rescue DR inactive
CC(=O)Nc1ccc(OCC(O)Cn2nc(C)c(Br)c2C)cc1 (stereo not given)	none
COc1cc(OC)cc(-c2nnc(SCC(=O)N3CCOCC3)o2)c1	SDO1 yeast rescue 3.7 (no result: MRP resist rev) | SDO1 rescue DR 0.072
COc1cc(OC)cc(-c2nnc(SCC(=O)N3CCCCC3)o2)c1	none (no result: IL1B cytotox, IL1B NFkB pot, NFkB transloc inh)
Cc1noc(C)c1CSc1nc2ccccc2n1CCc1ccccc1	none
COc1ccc2cc3cc(C(=O)Nc4ccc5c(c4)OCCO5)oc3nc2c1	none | SDO1 rescue DR inactive
CCCc1cc2c(OC(=O)CC)c(-c3ccc(C(=O)OCC)o3)c(=O)oc2cc1OC	none (no result: MRP resist rev, IL1B cytotox, IL1B NFkB pot, NFkB transloc inh)
O=C(c1cccc(F)c1)N1CCCC(C(=O)N2CCCC2)C1 (stereo not given)	none | SDO1 rescue DR 0.083
COc1cccc(NC(=S)NNC(=O)C(C)n2nc(C)c([N+](=O)[O-])c2C)c1 (stereo not given)	SDO1 yeast rescue 4 (no result: MRP resist rev) | SDO1 rescue DR inactive
COC(C(=O)Nc1ccc(S(=O)(=O)Nc2ccc(F)cc2)cc1)c1ccccc1 (stereo not given)	none (no result: MRP resist rev, IL1B cytotox, IL1B NFkB pot, NFkB transloc inh)
CCc1ccc(N2C(=O)CC(N(CC3CCCO3)C(=O)/C=C/C(=O)O)C2=O)cc1 (stereo not given)	none (no result: MRP resist rev, IL1B cytotox, IL1B NFkB pot, NFkB transloc inh)
COc1ccc(-c2cc(=O)oc3cc(OCC(C)=O)ccc23)cc1	none (no result: MRP resist rev, IL1B cytotox, IL1B NFkB pot, NFkB transloc inh)
